Assay outcomes: PubChem, National Center for Advancing Translational Sciences (NCATS)
D3 antag: blocks the human D3 dopamine receptor; P35462; D3R cells, DiscoveRx beta-arrestin luminescence, antagonist mode; stronger effect = lower value; max response, negative = inhibition, %; 360,000 compounds, 2.5% hits; AID 652054; in the data active = max response below about -50%; inconclusive = no clear call, values can overlap the other calls; also: % is scaled to controls: 0 for no effect and ±100 for the full control effect
Target sequence (P35462 whole entry, looked up): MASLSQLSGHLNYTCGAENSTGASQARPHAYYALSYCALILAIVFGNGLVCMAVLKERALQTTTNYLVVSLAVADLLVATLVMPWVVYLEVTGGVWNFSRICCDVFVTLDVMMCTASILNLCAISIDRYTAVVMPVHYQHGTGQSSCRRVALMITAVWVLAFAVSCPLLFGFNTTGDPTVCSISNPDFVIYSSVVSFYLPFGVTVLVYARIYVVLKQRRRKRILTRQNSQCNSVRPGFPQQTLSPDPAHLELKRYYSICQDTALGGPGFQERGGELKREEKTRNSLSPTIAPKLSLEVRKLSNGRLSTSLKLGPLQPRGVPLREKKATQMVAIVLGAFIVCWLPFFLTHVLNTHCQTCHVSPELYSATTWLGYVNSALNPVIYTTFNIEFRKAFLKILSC
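Cells expressing the human receptor were seeded at 1500 cells/well, incubated overnight at 37 degrees C in 5% CO2, then exposed to library compounds with dopamine controls for 90 minutes at 37 degrees C before luminescent detection.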
pAkt inh: blocks phosphorylation of Akt | Neuro2A IGF-stimulated pAkt S473 HTRF, 20 min; stronger effect = lower value | activity change, % for hits at 50 µM | 360,000 compounds, 0.32% hits | AID 651550; in the data active = activity change below about -80%; inconclusive = mostly about -51% to -80%; also: % is scaled to controls: 0 for no effect and ±100 for the full control effect
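Single-point screen (50 µM final compound) in Neuro2A cells stimulated 20 min with 6 nM IGF at 37 deg C. After lysis, Ser473-phosphorylated Akt read by HTRF (ex 330 nm, em 615/665 nm) as the 665/615 ratio.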
PI4K2A inh: PI4K2A (human) kinase inhibition; AID 1346378; purified PI4K2A, ADP-Glo luminescence, 1 h; stronger effect = lower value; activity change, negative = inhibition, % at 76.9 µM; Q9BTU6; 420,000 compounds, 0.13% hits; in the data active = activity change below about -50%; inconclusive = mostly about -30% to -49%;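 also: -100% = wells without enzyme as full effect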
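PI4K2A activity was measured by ADP-Glo luminescence: enzyme (4 ug/mL stock) and phosphatidylinositol (1.2 mM stock) in Tris pH 7.5/MgCl2/EGTA/Triton X-100 buffer were reacted with ATP (300 microM stock) for one hour at ambient temperature.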
LDHA inh: inhibitors of human lactate dehydrogenase A. P00338. purified LDHA, NADH/diaphorase-resazurin fluorescence; stronger effect = lower value. activity change, % (values are at about 110 or 230 µM). 480,000 compounds, 0.15% hits. AID 1347041; in the data active = activity change below about -30%; inconclusive = mostly about -25% to -30%;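 also: plate controls were DMSO wells for no effect and wells without enzyme for full effect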
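LDH5 2 nM; NADH 0.06 mM, pyruvate 0.2 mM; 200 mM Tris pH 7.4, EDTA, Tween-20; 5 min RT. Detection: diaphorase 0.133 mg/mL + resazurin 37 µM, fluorescence ex540/em590 at 0 and 20 min; normalized to enzyme-free and DMSO wells.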
D3 ag: agonists of human D3 dopamine receptor | P35462 | D3R DiscoveRx beta-arrestin cells, luminescence, 90 min | max activation, % | 410,000 compounds, 0.58% hits | AID 652048; in the data active = max activation above about 30%; also: 0% is about no effect
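Agonist mode: compounds and dopamine controls were applied to plated cells for 90 min at 37 degrees C after an overnight attachment at 1500 cells/well. Luminescent read-out followed 30 - 60 minutes at room temperature with DiscoveRx detection reagent.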
RGS4 inhibitor: inhibitors of human regulator of G protein signaling 4; Potency, µM (doses to about 114 µM), for inactives: at the highest dose activity change, negative = inhibition, hits mostly inhibitors; 390,000 compounds, 0.039% hits; P49798; Transcreener GDP fluorescence polarization, RGS4-accelerated GTP hydrolysis; active = well fitted inhibition curve with a large enough effect; inconclusive = small, poorly fitted or top-dose-only effect; inactive = no such curve, though single readings can be large or run the other way; also: potency is read from the fitted curve at half-maximal effect; % is scaled to controls: 0 for no effect and ±100 for the full control effect; nearly all actives have a fitted effect of over 75% in size
Target sequence (P49798 whole entry, looked up): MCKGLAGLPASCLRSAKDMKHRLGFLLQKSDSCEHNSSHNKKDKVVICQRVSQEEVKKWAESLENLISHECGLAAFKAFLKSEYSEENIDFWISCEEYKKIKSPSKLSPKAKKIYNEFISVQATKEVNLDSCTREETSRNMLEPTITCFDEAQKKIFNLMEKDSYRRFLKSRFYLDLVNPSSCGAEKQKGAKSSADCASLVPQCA
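MLSMR compounds (23 nl, pin-transferred) preincubated 10 min at room temperature with a 500nM (2x) first reagent, then RGS4 at 900nM (2x) plus Transcreener GDP mix added; fluorescence polarization (620/688 nm) read before and after 90 min at 30 °C.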
* = called active by the depositor; i = inactive; ? = inconclusive; · = no result given; [ ] = remark or other dose. Hits are enriched below; roughly 2.8% of the tested compounds scored in any of these assays.

SMILES	D3 antag	pAkt inh	PI4K2A inh	LDHA inh	D3 ag	RGS4 inhibitor
COc1ccc(OC)c(NC(=O)CSc2nnnn2C2CCCC2)c1	2	i	-2	-4	36*	-44%
CC1=C(C(=O)Nc2ccccc2)C(c2ccc(C(C)C)cc2)N2C(=O)CSC2=N1 (stereo not drawn)	-51*	i	0	-5	5	3%
CCO[C@@H]1OC(C(=O)N2CCN(Cc3ccc4c(c3)OCO4)CC2)=C[C@H](c2ccc(Br)cc2)[C@H]1CCCO	-98*	i	4	0	-37	-16%
O=C(O)CCNC(=O)c1cc(C2CC2)nc2ccccc12	·	·	·	-23	·	·
Cn1c(=O)c2c(-c3cccc(Br)c3)[nH]cc2n(C)c1=O	·	·	·	10	·	·
NC(=O)c1cc(-c2ccc(Br)cc2)nc2ccccc12	·	·	·	-7	·	·
Nc1ccn(CC(=O)NCCNc2ccc([N+](=O)[O-])cn2)c(=O)n1	7	i	0	-1	98*	5%
O=C(NCCN1CCCCC1)Nc1cccc(C(F)(F)F)c1	-58*	i	-1	1	-12	-1%
Cc1nc2c(=O)n(C)c(=O)n(C)c2nc1Cl	-51*	i	-22	2	-21	-11%
Cc1cc(C(=O)CN2C(=O)C(=O)N(Cc3ccccc3)C2=O)c(C)n1Cc1ccccc1	-15	i	2	-2	-10	-30%
O=C(NCCN1CCN(c2ccccc2)CC1)C1CCN(S(=O)(=O)c2cccs2)CC1	-27	i	4	-5	46*	-3%[11.4 µM]
COC(=O)N/N=C/c1cc(N=Nc2ccccc2Cl)ccc1O	-91*	i	-5	-6	-22	-12%[56.9 µM]
Cc1ccc(CN2CCN(Cc3cnn(-c4ccc(F)cc4)c3)CC2CCO)o1 (stereo not drawn)	?	i	2	1	-16	-6%
COC(=O)C1CCN(Cc2cc(=O)oc3ccc(Cl)cc23)CC1	·	·	·	-15	·	·
C=CCN(CC=C)Cc1ccc(OCc2ccccc2)c(OC)c1	·	·	·	-2	·	·
CC(C(=O)NC(=O)NC12CC3CC(CC(C3)C1)C2)n1cnc2c1c(=O)n(C)c(=O)n2C (stereo not drawn)	·	·	·	-31*	·	·
Cc1ccc(C(=O)Nc2cccc3ncccc23)cc1	·	·	·	0	·	·
CN(Cc1cccc(Cl)c1)C(=O)C1CCN(c2ccc(C(F)(F)F)cn2)CC1	·	·	·	8	·	·
O=c1oc2cc(OCc3nn[nH]n3)ccc2cc1-c1ccc(Cl)cc1	·	·	·	-7	·	·
CCN1CCC2(CC1)Oc1c(OC)cccc1C1CC(c3ccc(Cl)cc3)=NN12 (stereo not drawn)	·	·	·	-7	·	·
CCNC(=O)NC(=O)C(C)Sc1cccc2cccnc12 (stereo not drawn)	·	·	·	-3	·	·
Nc1ncnc2c1ncn2C1CCC(CO)C(O)C1 (stereo not drawn)	-5	i	-54*	-4	-19	15%
OCC1(Cc2ccccc2Cl)CCN(C/C=C/c2ccccc2)CC1	-78*	i	4	-7	-20	13%
COC(=O)c1cc(-c2ccc(Cl)cc2)nc2onc(C)c12	·	·	·	-4	·	·
COc1ccc(C(CNC(=O)CCOc2ccccc2)N(C)C)cc1 (stereo not drawn)	-76*	i	-7	-7	-52	10%
SMILES	D3 antag	pAkt inh	PI4K2A inh	LDHA inh	D3 ag	RGS4 inhibitor
CNc1cc([N+](=O)[O-])ccc1N/C=C/C(=O)c1ccc2c(c1)OCO2	-50*	i	-3	4	-23	-30%
CSc1ccc(OC2(C)CCN(Cc3ccc(OC(F)(F)F)cc3)C2)cc1 (stereo not drawn)	-25	i	-3	-1	-7	·
O=[N+]([O-])c1cc(Cc2ccccc2)cc(C=Nc2ccc(N3CCOCC3)cc2)c1O	-67*	i	?	8	-5	?
CC(C)CCN1CCN(Cc2ccsc2)CC1CCO (stereo not drawn)	0	i	1	0	-14	-26%
Cc1ccccc1C(=O)/C(C#N)=N/Nc1c(C)n(C)n(-c2ccccc2)c1=O	?	i	4	-4	-15	-5%
Clc1ccccc1OCc1nn[nH]n1	-13	i	-5	-7	6	-7%
O=C(O)c1ccc(C=C(c2nc3ccccc3s2)c2nc3ccccc3s2)cc1	?	i	0	-4	-13	?
COc1cccc(C(NC(=O)C2CCN(CCCOc3ccccc3)CC2)c2ccccn2)c1 (stereo not drawn)	-89*	·	5	6	-21	·
COc1ccc(N/C=C2\CCc3ccccc3C2=O)cc1	11	i	-66*	8	2	-46%
COC(=O)c1cc2c(-c3ccccc3)cc3ccccn3c-2c1C(=O)OC	0	i	8	-5	3	2%
COc1ccc(C(=O)N2CCC(N3CCN(c4ccccc4)CC3)CC2)cc1	-19	i	4	?	1	-6%
CC(C)NC(=O)c1ccc2c3n(nc2c1)-c1ccc(Cl)cc1CO3	5	i	-2	-3	31*	-14%
CCOc1cc(C#N)c(NC(=O)c2ccc(OC)c(S(=O)(=O)N(CC)CC)c2)cc1OCC	·	·	·	4	·	·
COc1ccc(Br)cc1C[N+]1(C)CCCCC1	·	·	·	-20	·	·
COc1cccc2c1OCC(CN1CCN(Cc3ccccc3)C(CCO)C1)=C2 (stereo not drawn)	-94*	i	0	0	-20	28%
COc1ccc(C)cc1NC(=O)CSc1nnc(COc2ccc(Cl)cc2)n1Cc1ccco1	19	?	-3	-1	10	-20%
C=CCN1[C@@H](Cc2ccccc2)COCCS1(=O)=O	-50*	i	4	-4	-25	-12%
CCOC(=O)N=S(N)(=O)c1ccccc1 (stereo not drawn)	16	i	3	-10	32*	0%
O=C1CC(=O)N(c2cccc(F)c2)N1	-51*	i	-6	7	-12	-22%
CSCCC(C(=O)Nc1c(C)cccc1C)n1c(-c2cc(C)cs2)nc2ccccc21 (stereo not drawn)	-66*	i	-4	0	-21	·
